“And” between values parts separate entries of the source, which are not always exact repeats. Equal values may be shown once. The source made the active and inactive calls. A call without a number means that no potency is given here. Unless noted, the call rests on the fitted dose curve; in most records, active means well fitted curve in the direction sought with a large enough effect in the repeat runs; inconclusive means weak or mixed curves; inactive means no such curve, though single readings can be large; an effect the other way counts as inactive or inconclusive.
How the values were obtained:
[1] = qHTS assay to identify small molecule antagonists of the glucocorticoid receptor (GR) signaling pathway - cell viability counter screen (AID 720693); further: nearly all actives have a fitted effect of over 55% in size; further: potency means the concentration at half of the fitted maximal effect
[2] = qHTS assay for identifying genotoxic compounds that show differential cytotoxicity against isogenic chicken DT40 cell lines with known DNA damage response pathways - wild type cell line (AID 743012); further: nearly all actives have a fitted effect of over 60% in size; further: potency means the concentration at half of the fitted maximal effect
How it was run: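 300 wt DT40 cells/well; cpd (DMSO) pintool-transferred after ~0.5 h at 37 C/5% CO2; 40 h incubation; CellTiter-Glo added, 30 min RT; luminescence read.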

[3] = qHTS assay for identifying genotoxic compounds that show differential cytotoxicity against isogenic chicken DT40 cell lines with known DNA damage response pathways - Rev3 mutant cell line (AID 743014); further: nearly all actives have a fitted effect of over 55% in size; further: potency means the concentration at half of the fitted maximal effect
[4] = qHTS assay for identifying genotoxic compounds that show differential cytotoxicity against isogenic chicken DT40 cell lines with known DNA damage response pathways - Rad54/Ku70 mutant cell line (AID 743015); further: nearly all actives have a fitted effect of over 60% in size; further: potency means the concentration at half of the fitted maximal effect
[5] = qHTS assay to identify small molecule antagonists of the androgen receptor (AR) signaling pathway - cell viability counter screen (AID 743033; further: nearly all actives have a fitted effect of over 45% in size; further: potency means the concentration at half of the fitted maximal effect)
[6] = qHTS assay to identify small molecule antagonists of the androgen receptor (AR) signaling pathway using the MDA cell line - cell viability counter screen (AID 743041; further: nearly all actives have a fitted effect of over 45% in size; further: potency means the concentration at half of the fitted maximal effect)
How it was run: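 Cytotoxicity counter screen: MDA-kb2 AR-luc cells, compound + R1881, 16 h, 37C, 0% CO2; CellTiter-Fluor added at 15.5 h, fluorescence read after 30 min.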

[7] = qHTS assay to identify small molecule antagonists of the thyroid receptor (TR) signaling pathway - cell viability counter screen (AID 743064); further: nearly all actives have a fitted effect of over 50% in size; further: potency means the concentration at half of the fitted maximal effect
How it was run: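 Viability of T3-stimulated (1 nM final) GH3.TRE-Luc cells is measured by CellTiter-Fluor fluorescence after 23.5 h compound exposure at 37 °C plus 30 min reagent incubation.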

[8] = tested on: thyroid hormone receptor (rat, GH3 cells); test: qHTS assay to identify small molecule agonists of the thyroid receptor (TR) signaling pathway (AID 743066; calls by dose curve)
[9] = biological target: Estrogen receptor (Homo sapiens) (UniProt P03372); test: qHTS assay to identify small molecule antagonists of the estrogen receptor alpha (ER-alpha) signaling pathway (AID 743069; active means well fitted curve in the direction sought with a large enough effect in the signal ratio in the repeat runs, not every such curve was filed as active; inconclusive means weak or mixed curves, or effect the other way; inactive means no such curve, though single readings can be large or run the other way; the % refers to the signal ratio; further: potency means the concentration at half of the fitted maximal effect)
How it was run: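 Beta-lactamase FRET fluorescence is read after 2 hr at room temperature with LiveBLAzer B/G substrate. Before that, ER-alpha-bla HEK293 cells sit 4 hr after plating, then receive compound plus 17beta-estradiol and incubate 18 hr at 37C.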

[10] = qHTS assay to identify small molecule antagonists of the estrogen receptor alpha (ER-alpha) signaling pathway - cell viability counter screen (AID 743074; calls by dose curve;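 further: HEK293 cells carrying ER-alpha-UAS-bla reporter stimulated with 17beta-estradiol; nearly all actives have a fitted effect of over 45% in size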; further: potency means the concentration at half of the fitted maximal effect)
[11] = biological target: Estrogen receptor (Homo sapiens) (UniProt P03372); test: qHTS assay to identify small molecule agonists of the estrogen receptor alpha (ER-alpha) signaling pathway (AID 743075; calls by dose curve;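 further: HEK293 GripTite cells with ER-alpha and UAS-driven beta-lactamase reporter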; further: potency means the concentration at half of the fitted maximal effect)
[12] = biological target: Estrogen receptor (Homo sapiens) (UniProt P03372); test: qHTS assay to identify small molecule agonists of the estrogen receptor alpha (ER-alpha) signaling pathway using the BG1 cell line (AID 743079); conditions: BG1Luc4E2 cells, ERE-luciferase agonist, 22 h; activation: at 70.3 µM (top of the series) unless noted; further: nearly all actives have a fitted effect of over 20% in size; further: potency means the concentration at half of the fitted maximal effect
[13] = qHTS assay to identify small molecule antagonists of the estrogen receptor alpha (ER-alpha) signaling pathway using the BG1 cell line (AID 743080; calls by dose curve;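 further: BG1 cells stimulated with 17beta-estradiol alongside compound; nearly all actives have a fitted effect of over 25% in size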; further: potency means the concentration at half of the fitted maximal effect)
How it was run: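 Seeding, 24 h rest, compound transfer from DMSO, 17beta-estradiol addition, 21.5 h incubation, CellTiter-Fluor (30 min, 37 C), then ONE-Glo (30 min, room temperature): this sequence was run on BG1-Luc-4E2 reporter cells.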

[14] = qHTS assay to identify small molecule antagonists of the estrogen receptor alpha (ER-alpha) signaling pathway using the BG1 cell line - cell viability counter screen (AID 743081);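 further: compound given together with 17beta-estradiol as the ER stimulus; nearly all actives have a fitted effect of over 45% in size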; further: potency means the concentration at half of the fitted maximal effect
Aromatase (Homo sapiens) = Aromatase (Homo sapiens) (UniProt P11511); test: qHTS assay to identify aromatase inhibitors (AID 743083); further: nearly all actives have a fitted effect of over 55% in size; further: potency means the concentration at half of the fitted maximal effect
[15] = qHTS assay to identify small molecule antagonists of the thyroid receptor (TR) signaling pathway (AID 743065); further: nearly all actives have a fitted effect of over 55% in size; further: potency means the concentration at half of the fitted maximal effect
How it was run: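 GH3.TRE-Luc rat pituitary cells (two TREs driving luciferase) were dosed with compound, then stimulated with 1 nM T3 (final) for 23.5 h at 37 C. ONE-Glo luminescence was the read-out, with CellTiter-Fluor fluorescence as the cytotoxicity counter-screen.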

Sequence of Estrogen receptor (Homo sapiens) (P03372 whole entry, looked up): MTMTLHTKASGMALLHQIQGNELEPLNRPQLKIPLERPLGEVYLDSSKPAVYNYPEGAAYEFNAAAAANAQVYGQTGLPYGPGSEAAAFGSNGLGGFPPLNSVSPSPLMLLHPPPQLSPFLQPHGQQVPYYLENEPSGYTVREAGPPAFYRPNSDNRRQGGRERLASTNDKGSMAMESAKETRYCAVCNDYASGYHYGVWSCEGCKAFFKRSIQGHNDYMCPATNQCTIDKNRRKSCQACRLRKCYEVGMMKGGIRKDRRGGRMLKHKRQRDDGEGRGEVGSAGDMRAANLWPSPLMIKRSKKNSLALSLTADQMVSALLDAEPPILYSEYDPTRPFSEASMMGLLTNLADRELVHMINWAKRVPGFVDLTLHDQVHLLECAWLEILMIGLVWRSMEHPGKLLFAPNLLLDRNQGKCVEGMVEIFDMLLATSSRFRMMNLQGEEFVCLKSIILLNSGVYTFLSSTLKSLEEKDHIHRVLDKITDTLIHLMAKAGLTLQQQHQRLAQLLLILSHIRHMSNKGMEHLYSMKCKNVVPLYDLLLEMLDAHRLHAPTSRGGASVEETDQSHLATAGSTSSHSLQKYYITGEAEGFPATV
Sequence of Aromatase (Homo sapiens) (P11511 whole entry, looked up): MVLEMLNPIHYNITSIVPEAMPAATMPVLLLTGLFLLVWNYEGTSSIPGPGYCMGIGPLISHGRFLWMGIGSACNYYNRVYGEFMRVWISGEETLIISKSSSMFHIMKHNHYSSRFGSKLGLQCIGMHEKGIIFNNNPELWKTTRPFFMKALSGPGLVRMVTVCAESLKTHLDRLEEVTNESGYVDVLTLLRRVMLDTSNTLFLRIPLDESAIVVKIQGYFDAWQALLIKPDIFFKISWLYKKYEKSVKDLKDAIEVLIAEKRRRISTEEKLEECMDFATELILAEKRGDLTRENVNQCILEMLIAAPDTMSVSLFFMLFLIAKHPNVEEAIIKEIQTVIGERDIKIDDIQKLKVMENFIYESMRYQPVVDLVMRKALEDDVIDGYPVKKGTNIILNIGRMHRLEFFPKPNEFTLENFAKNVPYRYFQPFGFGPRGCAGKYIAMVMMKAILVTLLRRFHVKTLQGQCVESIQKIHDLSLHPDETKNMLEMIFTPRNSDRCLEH

Row | SMILES | Potency [1] | Potency [2] | Potency [3] | Potency [4] | Potency [5] | Potency [6] | Potency [7] | Potency [8] | Potency [9] | Potency [10] | Potency [11] | Potency [12] | Potency [13] | Potency [14] | Potency (Aromatase (Homo sapiens)) | Potency [15]
1 | C[N+](C)(C)CC(=O)[O-] | inactive | inactive | inactive | inactive | inactive | inactive | inactive | inactive | inactive | inactive | inactive | inactive | inactive | inactive | inactive | 
2 | CC(C)(C#N)N=NC(C)(C)C#N | inactive | inactive | inactive | inactive | inactive | inactive | inactive |  | inactive | inactive | inactive | inactive | inactive | inactive | inactive | 
3 | NN=C(N)N | inactive | inactive |  | inactive | inactive | inactive | inactive | inactive |  | inactive |  |  |  | inactive | inactive | inactive
4 | CCCCC(C#N)(Cn1cncn1)c1ccc(Cl)cc1 (configuration not stated) | inactive | 61.1 µM (active) | 60.9 µM (active) and 19.3 µM (active) | 60.9 µM (active) | inactive | inactive | inactive | inactive | inactive | inactive | inactive | inactive | 30.5 µM (active) and 61.1 µM (active) | inactive | 4.84 µM (active) and 3.86 µM (active) | 
5 | N#Cc1c(Cl)c(Cl)c(Cl)c(C#N)c1Cl | 21.5 µM (active) and 21.9 µM (active) | 268 nM (active) and 122 nM (active) | 213 nM (active) and 172 nM (active) | 268 nM (active) and 154 nM (active) | 2.41 µM (active) and 1.55 µM (active) | 4.76 µM (active) and 6.11 µM (active) | 847 nM (active) and 193 nM (active) |  | 3.4 µM [inconclusive] (active) | 42.8 µM (active) and 54.9 µM (active) | 87.1 µM [inconclusive] (active) |  |  | 53.4 µM (active) and 61.1 µM (active) | 1.51 µM (active) and 969 nM (active) | 476 nM (active) and 172 nM (active)
6 | C[C@]12CC[C@H]3[C@@H](CCC4=CC(=O)CC[C@@H]43)[C@@H]1CC[C@@H]2O | inactive | 26.6 µM (active) | inactive |  | inactive | inactive | inactive | inactive |  | inactive | 1.34 µM [inconclusive] (active) and 268 nM [inconclusive] (active) and 243 nM [inconclusive] (active) | 106 nM (active) and 59.6 nM (active) and 108 nM (active) | inactive | inactive | inactive | 21.1 µM (active) and 13.3 µM (active) and 30.4 µM (active)
7 | C[N+](C)(C)CC(=O)O | inactive | inactive | inactive | inactive | inactive | inactive | inactive | inactive | inactive | inactive | inactive | inactive | inactive | inactive | inactive | 
